PubChem BioAssay AID489025 (Southern Research Specialized Biocontainment Screening …, 2010)
In all, about 2,300 compounds went through this assay and about 790 (34%) were called active. No rule for the calls is given here. The list shows a part of the results. Entries with a potency or affinity are not part of this list.

Assay: THP-1 cell cytotoxicity, dose response, cytotoxicity control for non-replicating M. tuberculosis project (AID 489025)
Details: THP-1 cell viability; series mostly up to 40 µM

Row | Structure (SMILES) | outcome
1 | CN(C)/C=C1/C(=O)N(c2ccc([N+](=O)[O-])cc2)N=C1c1ccccc1 | inactive
2 | Cc1cc(C)n2nc(N)c(N=Nc3ccccc3)c2n1 | inactive
3 | S=C1CN=C(c2ccccc2)c2cc(Cl)ccc2N1 | inactive
4 | CC(C)c1ccc(N2C(=O)CC(Sc3ncn[nH]3)C2=O)cc1 (stereo unspecified) | inactive
5 | CCOC(=O)COn1c2c(c3c4no[n+]([O-])c4ccc31)CCCC2 | inactive
6 | CN(C)CCNc1c2c(c(C#N)c3nc4ccccc4n13)CCCC2 | inactive
7 | CC1=NN(c2ccccc2)C(=O)C1C(=O)c1ccccc1 (stereo unspecified) | inactive
8 | Oc1ccccc1CN1CCCC(N2CCN(c3cccc(C(F)(F)F)c3)CC2)C1 (stereo unspecified) | inactive
9 | N=C1/C(=C/c2ccc(OC(=O)c3ccco3)cc2)C(=O)N=C2SC=CN12 | inactive
10 | CCc1ccc(C2=C/C(=C/c3cccnc3)C(=O)O2)cc1 | inactive
11 | Cc1ccc(OCC(=O)OCc2c(C)noc2C)cc1C | inactive
12 | CCOc1ccc(NC(=O)COc2ccc3c(c2)OCO3)cc1 | inactive
13 | O=C(COC(=O)c1ccccc1Br)Nc1ccccc1F | inactive
14 | O=C(CCNc1ccc(Cl)cc1)c1cccs1 | inactive
15 | Cc1occc1-c1nnc(-c2cc([N+](=O)[O-])cc([N+](=O)[O-])c2)o1 | inactive
16 | Cc1cc(NC(=O)c2cc([N+](=O)[O-])cc([N+](=O)[O-])c2)no1 | inactive
17 | CCOC(=O)c1ccc(N=C(CC)c2c(O)n(C)c(=O)n(C)c2=O)cc1 | inactive
18 | O=C1OC(/C(=C\Nc2cc(Cl)ccc2O)[N+](=O)[O-])c2ccccc21 (stereo unspecified) | inactive
19 | CS(=O)(=O)Cc1nc2ccccc2oc1=O | inactive
20 | COc1cccc2cc(-c3nc4ccccc4o3)c(=O)oc12 | inactive
21 | O=C(OCC(=O)N1CCCC1)c1cc(Br)ccc1Cl | inactive
22 | CC12CC3CC(C)(C1)CC(C(=O)N1CCCC1)(C3)C2 | inactive
23 | OC(COc1ccc2ccccc2c1Br)Cn1ccnc1 (stereo unspecified) | inactive
24 | O=C(COc1ccccc1)NCCSCc1ccc(Cl)cc1 | inactive
25 | OC(COc1ccccc1Cl)CN1CCN(CC(O)COc2ccccc2Cl)CC1 (stereo unspecified) | inactive

Row | Structure (SMILES) | outcome
26 | CCOC(=O)COc1ccc2c(c1)c(C(C)=O)c(C)n2Cc1ccccc1 | inactive
27 | CCOc1ccc(Cn2c(=O)oc3ccccc32)cc1 | inactive
28 | O=C(OCC#CCSc1nnc(-c2ccncc2)o1)c1cccs1 | inactive
29 | COc1ccc(COc2cccc(C=O)c2)cc1 | inactive
30 | CCCCn1c(=O)c(C(=O)Nc2nnc(C(C)C)s2)c(O)c2ccccc21 | inactive
31 | CCOC(=O)Cc1csc(NC(=O)COc2ccc3c(c2)CCC3)n1 | inactive
32 | CCCNC(=O)N1CCC(c2ccc3c(c2)OCO3)CC1 | inactive
33 | CCOC(=O)C1CCCc2c1[nH]c1c(C(N)=O)cccc21 (stereo unspecified) | inactive
34 | O=C(OCC#CCSc1nc2ccccc2o1)c1ccco1 | inactive
35 | C/C(=N\O)c1cc(Cl)ccc1O | inactive
36 | O=C(COC(=O)c1cc(Cl)ccc1O)c1ccc2c(c1)OCO2 | inactive
37 | CCOC(=O)COc1ccc2c(=O)cc(-c3ccccc3)oc2c1 | inactive
38 | CN(C)c1ccc(/C=C2\N=C(C(C)(C)C)OC2=O)cc1 | inactive
39 | O=c1c2c([N+](=O)[O-])cc([N+](=O)[O-])cc2nc2ccccn12 | inactive
40 | O=C(OCc1cccc([N+](=O)[O-])c1)c1ccc2ccccc2n1 | inactive
41 | CSc1ccc(CNc2ncc(-c3cccc([N+](=O)[O-])c3)n2C)cc1 | inactive
42 | N[C@@H](Cc1ccccc1)c1nnc(SC/C=C/c2ccccc2)o1 | inactive
43 | CCOc1ccc(-c2nnc(NC(=O)CCCOc3cccc(C)c3)o2)cc1 | inactive
44 | O=C(Nc1nnc(-c2ccc3c(c2)CCCC3)o1)c1c(F)cccc1F | inactive
45 | Cc1cccc(C(=O)Nc2nnc(-c3cccnc3)o2)c1 | inactive
46 | CCOc1ccc(C(=O)Nc2nnc(C3=COCCO3)o2)cc1 | inactive
47 | O=C(COc1ccccc1)Nc1nnc(-c2ccc3c(c2)CCCC3)o1 | inactive
48 | CCOc1ccccc1C(=O)OCC(=O)Nc1nnc(-c2ccccc2)o1 | inactive
49 | COc1ccc(C(=O)COC(=O)c2ccccc2O)c(OC)c1 | inactive
50 | O=Cc1ccc(OC2OCCOC2Oc2ccc(C=O)cc2)cc1 (stereo unspecified) | inactive

Row | Structure (SMILES) | outcome
51 | O=C(CCN1CCN(C/C=C/c2ccccc2)CC1)Nc1ccc(Cl)cc1 | inactive
52 | COc1ccccc1C(=O)OCC(=O)Nc1ccc(Cl)cn1 | inactive
53 | C=CCOC(=O)c1ccc(-n2cnc(C)n2)nc1 | inactive
54 | NC(=O)CN1CCN(C2CC(=O)N(CCc3ccccc3)C2=O)CC1 (stereo unspecified) | inactive
55 | COc1cccc(C(=O)OCC(=O)Nc2nnc(-c3ccccc3)o2)c1 | inactive
56 | O=C(Nc1nnc(-c2ccc(Cl)cc2)o1)C1=COCCO1 | inactive
57 | Cc1ccc(C(=O)Nc2nnc(-c3ccncc3)o2)cc1 | inactive
58 | O=C(COc1ccccc1)Nc1nnc(-c2ccc(Cl)cc2)o1 | inactive
59 | O=C(Nc1nnc(-c2ccc(Cl)cc2)o1)c1cccc(N2C(=O)CCC2=O)c1 | inactive
60 | O=C(COC(=O)CC12CC3CC(CC(C3)C1)C2)Nc1cccnc1Cl | inactive
61 | CCc1ccc(N=CC2=C(O)CC(c3ccco3)CC2=O)cc1 (stereo unspecified) | inactive
62 | C(=C\c1ccccc1)/CSc1nc2ncccc2[nH]1 | inactive
63 | CCOC(=O)c1ccc(COC(=O)c2ccc(-c3nnc(-c4ccccc4)o3)cc2)o1 | inactive
64 | CCOC(=O)C1CCCN(Cc2ccc(OCc3ccccc3)cc2)C1 (stereo unspecified) | inactive
65 | CCOC(=O)C1CCN(Cc2ccc(-c3ccccc3)cc2)CC1 | inactive
66 | CCC(=O)c1ccc(OCc2ccc(C(=O)OC)cc2)cc1 | inactive
67 | COc1ccccc1N=Cc1nc(-c2ccccc2)oc1OC(C)=O | inactive
68 | CN(CCOCCOc1ccc(F)cc1)Cc1ccccc1 | inactive
69 | Brc1ccc(OCCCCN2CCCCC2)cc1 | inactive
70 | Cc1ccc(NC(=O)ON=C2CCCC2)cc1 | inactive
71 | Cc1ccc(NC(=O)COc2ccccc2)cc1Cl | inactive
72 | O=C(COc1ccc(Cl)cc1)Nc1ccc2[nH]ncc2c1 | inactive
73 | CCOc1ccccc1OC(=O)c1cc2ccccc2oc1=O | inactive
74 | Cc1cccc(OCCCCc2c(C)n[nH]c2C)c1 | inactive
75 | Cc1ccc(C(=O)NCCOc2cccc(C)c2)cc1 | inactive

Row | Structure (SMILES) | outcome
76 | CCCCOC(=O)c1ccc(OC(=O)c2cccnc2)cc1 | inactive
77 | COc1ccc(OC(=O)c2cc3cc(Cl)ccc3oc2=O)cc1 | inactive
78 | COc1ccc(Cl)cc1N=Cc1c(O)c2ccccc2oc1=O | inactive
79 | Cc1ccc(NC(=O)CO/N=C/c2ccc(N(C)C)cc2)cc1 | inactive
80 | COc1ccc(CC(=O)OCC(=O)Nc2ccc(Br)cc2)cc1 | inactive
81 | Cc1ccccc1C(=O)Nc1nnc(-c2ccco2)o1 | inactive
82 | Cc1ccc(CCC(=O)Nc2ccccc2F)s1 | inactive
83 | O=C(Nc1nnc(-c2ccc(Br)cc2)o1)C1=COCCO1 | inactive
84 | Cc1cccc(NC(=O)COc2ccc(Br)cc2)n1 | inactive
85 | O=C(Nc1ccccc1F)c1ccc(Br)o1 | inactive
86 | O=C(Nc1nnc(-c2ccc(Br)cc2)o1)c1ccco1 | inactive
87 | O=C(COC(=O)c1ccc([N+](=O)[O-])s1)Nc1ccc(Cl)cn1 | inactive
88 | O=C(Nc1nnc(-c2ccco2)o1)c1cccc2ccccc12 | inactive
89 | Fc1ccc(COc2ccc(-c3nnco3)cc2)cc1 | inactive
90 | Cc1ccc(C(=O)OCC(=O)N2CCCCCC2)c(O)c1 | inactive
91 | COc1ccc(-c2nc3ccc(C)cc3c(=O)o2)cc1OC | inactive
92 | CC1(C)CC(=O)C(C2NCCc3ccccc32)=C(O)C1 (stereo unspecified) | inactive
93 | C/C(CC(=O)Nc1ccc(C)c(Cl)c1)=N\NC(=O)c1ccco1 | inactive
94 | CCOC(=O)c1cc(COc2cc(Cl)cc(Cl)c2)on1 | inactive
95 | CCOc1ccc(NC(=O)CCC(=O)N/N=C/c2ccc([N+](=O)[O-])s2)cc1 | inactive
96 | Cc1nc2ccc(NC(=O)c3ccc([N+](=O)[O-])cc3[N+](=O)[O-])cc2s1 | inactive
97 | COc1cccc2cc(C(=O)NCc3ccc(F)cc3)c(=N)oc12 | inactive
98 | CC1Cc2cc(/C=C3/SC(=S)NC3=O)ccc2O1 (stereo unspecified) | inactive
99 | CC(C)(O)C#Cc1ccc(C(=O)Nc2ccc3c(c2)OCO3)s1 | inactive
100 | CC(C)n1c(=S)[nH]c2ccccc2c1=O | inactive

Row | Structure (SMILES) | outcome
101 | CCC(C)(C)NC(=O)c1ccc(Br)o1 | inactive
102 | O=C(Nc1ccccc1)c1ccc(Br)o1 | inactive
103 | O=C(NNc1ccc([N+](=O)[O-])cc1)c1ccccc1Cl | inactive
104 | O=C(O)c1ccccc1C(=O)NNc1ccc(Cl)cc1 | inactive
105 | O=C(O)c1ccccc1C(=O)NNc1ccc(F)cc1 | inactive
106 | CCOC(=O)COc1ccc(C(=O)NC2CCCCC2)cc1 | inactive
107 | COc1ccc(C(=O)NN/C(C)=C/C(=O)c2ccccc2)cc1 | inactive
108 | O=C(COC(=O)C1CCCCC1)Nc1ccccc1OC(F)F | inactive
109 | NC(=O)/C(=N\OC(=O)c1ccco1)c1nc(-c2ccc(Br)cc2)cs1 | inactive
110 | O=C(OCc1cccc(F)c1)c1ccc2c(=O)n3c(nc2c1)CCC3 | inactive
111 | Cc1ccc(/C=C2/C(=O)NC(=O)N(CCc3ccc(F)cc3)C2=O)s1 | inactive
112 | Cc1ccc(NC(=O)CN(C)C2CCCCC2)cc1Br | inactive
113 | O=C(OCCCCN1C(=O)c2ccccc2C1=O)c1ccc(Br)o1 | inactive
114 | Nn1c(SCCOc2ccc(Cl)cc2)nnc1-c1cccnc1 | inactive
115 | Cc1ccc(CC(=O)Nc2ccc(Cl)cn2)cc1 | inactive
116 | O=C(Nc1nc2ccccc2n1CCN1CCCC1)c1ccc(Cl)cc1 | inactive
117 | Cn1[nH]c(-c2ccccc2)c(/C=N/O)c1=O | inactive
118 | Clc1ccc(Cc2nnc(-c3cccs3)o2)cc1 | inactive
119 | c1cncc(-c2noc(CC3CCCCC3)n2)c1 | inactive
120 | CCOC(=O)C(=NCCOC)NNc1cc(Cl)ccc1Cl | inactive
121 | CCOc1cccc2cc(C(=O)NCc3ccccc3)c(=N)oc12 | inactive
